Several values for one entry are separate records, joined by “and”; a condition that tells them apart may be missing. Equal entries are not always repeated. More than one record can exist for a structure, and the calls need not agree. Activity calls are given as the source filed them. Where a call stands in place of a potency, no number is given. Unless noted, calls come from the whole dose curve; as a rule, active = well fitted curve in the direction sought with a large enough effect in the repeat runs; inconclusive = weak or mixed curves; inactive = no such curve, though single readings can be large; an effect the other way counts as inactive or inconclusive. Starred links: 1 amine or outer side, 2 acyl side, 3 side chain; linkers in the order of their positions; H or OH if unused. Positions of bridges follow the written chain, without caps; N, C: chain ends. Non-standard residues stand in square brackets, D forms with d. Residues, ends and D or L forms follow the SMILES beside them. Chains are numbered I, II in the order given. Actinocin(9to1) = Cc1c2oc3c(C)ccc(C(=O)[*:1])c3nc-2c(C(=O)[*:2])c(N)c1=O; NMeV = CN[C@H](C(=O)O)C(C)C; Sar = CNCC(=O)O
Legend:
[1] = qHTS assay to identify small molecule antagonists of the glucocorticoid receptor (GR) signaling pathway - cell viability counter screen (AID 720693); note: nearly all actives have a fitted effect of over 55% in size; note: potency is the fitted concentration of half-maximal effect
[2] = qHTS assay for identifying genotoxic compounds that show differential cytotoxicity against isogenic chicken DT40 cell lines with known DNA damage response pathways - wild type cell line (AID 743012); note: nearly all actives have a fitted effect of over 60% in size; note: potency is the fitted concentration of half-maximal effect
Method in brief: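 Using parental DT40 (300 cells/well), compounds delivered in DMSO incubate 40 h at 37 C/5% CO2. CellTiter-Glo reagent then stands 30 min at room temperature, and luminescence gives cell viability.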

[3] = qHTS assay for identifying genotoxic compounds that show differential cytotoxicity against isogenic chicken DT40 cell lines with known DNA damage response pathways - Rev3 mutant cell line (AID 743014); note: nearly all actives have a fitted effect of over 55% in size; note: potency is the fitted concentration of half-maximal effect
[4] = qHTS assay for identifying genotoxic compounds that show differential cytotoxicity against isogenic chicken DT40 cell lines with known DNA damage response pathways - Rad54/Ku70 mutant cell line (AID 743015); note: nearly all actives have a fitted effect of over 60% in size; note: potency is the fitted concentration of half-maximal effect
[5] = qHTS assay to identify small molecule antagonists of the androgen receptor (AR) signaling pathway - cell viability counter screen (AID 743033; note: nearly all actives have a fitted effect of over 45% in size; note: potency is the fitted concentration of half-maximal effect)
[6] = qHTS assay to identify small molecule antagonists of the androgen receptor (AR) signaling pathway using the MDA cell line - cell viability counter screen (AID 743041; note: nearly all actives have a fitted effect of over 45% in size; note: potency is the fitted concentration of half-maximal effect)
Method in brief: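 MDA-kb2 AR-luc human breast carcinoma cells (MMTV-luciferase, AR/GR responsive) were treated with compounds plus R1881 agonist for 16 h at 37 °C. Viability was read as CellTiter-Fluor fluorescence in the same wells as the reporter assay.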

[7] = qHTS assay to identify small molecule antagonists of the thyroid receptor (TR) signaling pathway - cell viability counter screen (AID 743064); note: nearly all actives have a fitted effect of over 50% in size; note: potency is the fitted concentration of half-maximal effect
Method in brief: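 Counter screen for cytotoxicity: compound plus T3 (1 nM final) on GH3.TRE-Luc cells, 23.5 h at 37 °C, then fluorescence viability readout with CellTiter-Fluor.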

[8] = qHTS assay to identify small molecule antagonists of the thyroid receptor (TR) signaling pathway (AID 743065); note: nearly all actives have a fitted effect of over 55% in size; note: potency is the fitted concentration of half-maximal effect
Method in brief: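 GH3.TRE-Luc rat pituitary cells carrying two TR response elements driving luciferase were plated for 4 h, given compound plus 1 nM T3 (final), and incubated 23.5 h at 37 C. ONE-Glo luminescence measured reporter inhibition; CellTiter-Fluor fluorescence tracked cytotoxicity.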

[9] = system: thyroid hormone receptor (rat, GH3 cells); test: qHTS assay to identify small molecule agonists of the thyroid receptor (TR) signaling pathway (AID 743066; calls by dose curve)
[10] = molecular target: Estrogen receptor (Homo sapiens) (UniProt P03372); test: qHTS assay to identify small molecule antagonists of the estrogen receptor alpha (ER-alpha) signaling pathway (AID 743069; active = well fitted curve in the direction sought with a large enough effect in the signal ratio in the repeat runs, not every such curve was filed as active; inconclusive = weak or mixed curves, or effect the other way; inactive = no such curve, though single readings can be large or run the other way; the % refers to the signal ratio; note: potency is the fitted concentration of half-maximal effect)
Method in brief: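 HEK293 cells stably carrying an ER-alpha-UAS-bla beta-lactamase reporter were pre-cultured overnight in 2% charcoal-stripped FBS medium. Test compounds in DMSO were added together with 17beta-estradiol for 18 hr at 37C. Read-out was fluorescence after 2 hr with LiveBLAzer B/G FRET substrate at room temperature.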

[11] = qHTS assay to identify small molecule antagonists of the estrogen receptor alpha (ER-alpha) signaling pathway - cell viability counter screen (AID 743074; calls by dose curve; note: nearly all actives have a fitted effect of over 45% in size; note: potency is the fitted concentration of half-maximal effect)
[12] = molecular target: Estrogen receptor (Homo sapiens) (UniProt P03372); test: qHTS assay to identify small molecule agonists of the estrogen receptor alpha (ER-alpha) signaling pathway (AID 743075; calls by dose curve)
[13] = molecular target: Estrogen receptor (Homo sapiens) (UniProt P03372); test: qHTS assay to identify small molecule agonists of the estrogen receptor alpha (ER-alpha) signaling pathway using the BG1 cell line (AID 743079); note: nearly all actives have a fitted effect of over 20% in size
[14] = qHTS assay to identify small molecule antagonists of the estrogen receptor alpha (ER-alpha) signaling pathway using the BG1 cell line (AID 743080; calls by dose curve;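 note: BG1 cells stimulated with 17beta-estradiol alongside compound; nearly all actives have a fitted effect of over 25% in size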; note: potency is the fitted concentration of half-maximal effect)
Method in brief: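 Endogenous full-length ER-alpha in BG1-Luc-4E2 cells drives a stably integrated 4×ERE luciferase gene; compounds were tested against 17beta-estradiol over 21.5 h, with luminescence and multiplexed viability fluorescence recorded.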

[15] = qHTS assay to identify small molecule antagonists of the estrogen receptor alpha (ER-alpha) signaling pathway using the BG1 cell line - cell viability counter screen (AID 743081);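 note: compound given together with 17beta-estradiol as the ER stimulus; nearly all actives have a fitted effect of over 45% in size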; note: potency is the fitted concentration of half-maximal effect
Aromatase (Homo sapiens) = Aromatase (Homo sapiens) (UniProt P11511); test: qHTS assay to identify aromatase inhibitors (AID 743083); note: nearly all actives have a fitted effect of over 55% in size; note: potency is the fitted concentration of half-maximal effect
[16] = molecular target: Androgen receptor (Homo sapiens) (UniProt P10275); test: qHTS assay to identify small molecule agonists of the androgen receptor (AR) signaling pathway using the MDA cell line (AID 743040; note: nearly all actives have a fitted effect of over 20% in size)
Method in brief: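 MDA-kb2 breast carcinoma cells stably carrying an MMTV-driven luciferase reporter (AR- and GR-responsive) were seeded and held 5 h at 37C, 0% CO2, then exposed to compounds in DMSO for 16 h. Luminescence was read 30 min after ONE-Glo addition.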

[17] = molecular target: Androgen receptor (Homo sapiens) (UniProt P10275); test: qHTS assay to identify small molecule antagonists of the androgen receptor (AR) signaling pathway using the MDA cell line (AID 743042; note: nearly all actives have a fitted effect of over 55% in size; note: potency is the fitted concentration of half-maximal effect)
Method in brief: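 MDA-kb2 cells (human breast carcinoma, stably carrying an MMTV-luciferase reporter responsive to AR and GR) were plated at 3,000 cells/well and preincubated 5 hr at 37C, then given compound plus R1881 agonist for 16 h. ONE-Glo luminescence was read.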

[18] = molecular target: Androgen receptor (Homo sapiens) (UniProt P10275); test: qHTS assay to identify small molecule antagonists of the androgen receptor (AR) signaling pathway (AID 743035; active = well fitted inhibition curve with a large enough effect in the signal ratio in the repeat runs, not every such curve was filed as active; inconclusive = weak or mixed curves, or effect the other way; inactive = no such curve, though single readings can be large or run the other way; the % refers to the signal ratio; note: potency is the fitted concentration of half-maximal effect)
Method in brief: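 Using qHTS, AR-UAS-bla GripTite HEK293 cells received compound, then R1881, and were cultured 16 h at 37C/5% CO2 before a 2 h room-temperature LiveBLAzer B/G FRET substrate step and fluorescence measurement.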

[19] = molecular target: Androgen receptor (Homo sapiens) (UniProt P10275); test: qHTS assay to identify small molecule agonists of the androgen receptor (AR) signaling pathway (AID 743036; active = well fitted activation curve with a large enough effect in the signal ratio in the repeat runs, with a control signal flat, not every such curve was filed as active; inconclusive = weak or mixed curves, or effect the other way; inactive = no such curve, though single readings can be large or run the other way; the % refers to the signal ratio)
Method in brief: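 In this Tox21 qHTS, 2,000 HEK293 AR-bla cells per well were incubated with compounds for 16 h at 37C and 5% CO2. Fluorescence intensity was recorded 2 h after adding LiveBLAzer B/G FRET substrate at room temperature.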

Androgen receptor (Homo sapiens), sequence (P10275 whole entry, looked up): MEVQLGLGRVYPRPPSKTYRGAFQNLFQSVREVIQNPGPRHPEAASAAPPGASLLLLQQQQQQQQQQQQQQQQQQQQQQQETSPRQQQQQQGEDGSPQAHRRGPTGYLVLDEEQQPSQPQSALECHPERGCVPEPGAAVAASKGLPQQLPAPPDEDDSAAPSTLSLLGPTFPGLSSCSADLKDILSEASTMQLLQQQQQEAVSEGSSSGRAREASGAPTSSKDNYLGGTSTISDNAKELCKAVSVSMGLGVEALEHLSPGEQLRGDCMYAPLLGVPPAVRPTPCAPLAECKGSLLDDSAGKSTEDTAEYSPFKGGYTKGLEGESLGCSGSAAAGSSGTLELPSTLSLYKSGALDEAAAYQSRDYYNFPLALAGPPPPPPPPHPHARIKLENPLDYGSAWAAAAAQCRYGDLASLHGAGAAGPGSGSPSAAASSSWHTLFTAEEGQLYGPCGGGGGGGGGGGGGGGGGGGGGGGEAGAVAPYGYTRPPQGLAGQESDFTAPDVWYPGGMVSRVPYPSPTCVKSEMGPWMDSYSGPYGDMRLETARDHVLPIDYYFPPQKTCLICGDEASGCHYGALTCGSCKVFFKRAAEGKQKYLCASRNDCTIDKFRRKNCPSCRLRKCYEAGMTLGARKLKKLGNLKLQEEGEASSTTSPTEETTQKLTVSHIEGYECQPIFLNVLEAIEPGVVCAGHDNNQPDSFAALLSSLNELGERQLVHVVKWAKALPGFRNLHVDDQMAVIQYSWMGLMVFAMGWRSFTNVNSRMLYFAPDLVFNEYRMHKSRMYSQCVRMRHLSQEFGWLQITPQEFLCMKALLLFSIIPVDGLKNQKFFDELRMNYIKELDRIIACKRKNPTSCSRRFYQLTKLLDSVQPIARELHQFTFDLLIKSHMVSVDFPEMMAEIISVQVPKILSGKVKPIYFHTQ
Estrogen receptor (Homo sapiens), sequence (P03372 whole entry, looked up): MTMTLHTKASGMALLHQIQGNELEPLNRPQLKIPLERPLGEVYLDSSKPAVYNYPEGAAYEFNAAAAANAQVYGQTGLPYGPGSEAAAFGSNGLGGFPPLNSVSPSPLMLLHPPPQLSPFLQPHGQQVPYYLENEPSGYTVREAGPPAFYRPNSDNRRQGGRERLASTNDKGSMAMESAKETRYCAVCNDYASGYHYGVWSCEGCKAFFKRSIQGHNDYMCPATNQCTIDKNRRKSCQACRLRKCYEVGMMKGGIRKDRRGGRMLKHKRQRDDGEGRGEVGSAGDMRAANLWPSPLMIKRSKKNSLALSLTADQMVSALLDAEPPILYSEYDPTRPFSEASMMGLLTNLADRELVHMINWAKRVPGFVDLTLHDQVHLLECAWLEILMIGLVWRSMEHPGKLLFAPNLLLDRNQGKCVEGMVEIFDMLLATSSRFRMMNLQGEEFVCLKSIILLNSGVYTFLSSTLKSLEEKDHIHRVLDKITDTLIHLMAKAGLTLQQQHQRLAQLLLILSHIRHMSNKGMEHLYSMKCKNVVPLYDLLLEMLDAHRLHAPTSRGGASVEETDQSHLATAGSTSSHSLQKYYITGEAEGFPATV
Aromatase (Homo sapiens), sequence (P11511 whole entry, looked up): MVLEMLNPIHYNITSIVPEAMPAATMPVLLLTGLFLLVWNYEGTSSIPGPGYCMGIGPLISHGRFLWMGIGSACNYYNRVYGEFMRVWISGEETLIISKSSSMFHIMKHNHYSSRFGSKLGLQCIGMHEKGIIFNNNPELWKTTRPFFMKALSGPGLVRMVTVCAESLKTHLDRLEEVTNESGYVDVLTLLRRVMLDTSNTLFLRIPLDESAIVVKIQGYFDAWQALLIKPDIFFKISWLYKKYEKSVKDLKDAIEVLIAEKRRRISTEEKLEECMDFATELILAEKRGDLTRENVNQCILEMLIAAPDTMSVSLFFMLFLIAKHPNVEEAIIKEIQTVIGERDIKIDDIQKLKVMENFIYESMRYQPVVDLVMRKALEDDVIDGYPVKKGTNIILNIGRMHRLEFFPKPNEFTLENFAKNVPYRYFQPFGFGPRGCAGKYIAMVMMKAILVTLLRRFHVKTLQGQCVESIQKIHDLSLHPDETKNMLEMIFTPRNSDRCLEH

Structure (SMILES)	Potency [1]	Potency [2]	Potency [3]	Potency [4]	Potency [5]	Potency [6]	Potency [7]	Potency [8]	Potency [9]	Potency [10]	Potency [11]	Potency [12]	Potency [13]	Potency [14]	Potency [15]	Potency (Aromatase (Homo sapiens))	outcome [16]	Potency [17]	Potency [18]	Potency [19]
O=C(O)CP(=O)(O)O	inactive	inactive	inactive	inactive	inactive	inactive	inactive	inactive	inactive	inactive	inactive	inactive	inactive	inactive	inactive	inactive	–	–	–	–
CC(C)(O)CCC(C)(C)O	inactive	inactive	inactive	inactive	inactive	inactive	inactive	inactive	inactive	inactive	inactive	inactive	inactive	inactive	inactive	inactive	inactive	inactive	–	–
CCCCN(CCO)CCCC	inactive	inactive	inactive	inactive	inactive	inactive	inactive	inactive	inactive	inactive	inactive	inactive	inactive	inactive	inactive	inactive	–	–	–	–
CC(=O)N[C@@H](CS)C(=O)O	inactive	inactive	inactive	inactive	inactive	inactive	inactive	inactive	inactive	inactive	inactive	inactive	inactive	inactive	inactive	inactive	–	–	–	–
Cc1cc(OCCOCC[N+](C)(C)Cc2ccccc2)ccc1C(C)(C)CC(C)(C)C	21.3 µM (active) and 17.3 µM (active)	841 nM (active) and 1.21 µM (active)	1.19 µM (active) and 682 nM (active)	1.06 µM (active) and 765 nM (active)	16.9 µM (active) and 15.4 µM (active)	24.2 µM (active)	10.6 µM (active) and 12.1 µM (active)	13.3 µM (active) and 10.8 µM (active)	inactive	–	15.1 µM (active) and 6.13 µM (active)	inactive	–	26.6 µM (active)	inactive	21.1 µM (active) and 30.5 µM (active)	inactive	18.8 µM (active) and 12.1 µM (active)	–	–
CCOc1ccc2c(c1)C(C)=CC(C)(C)N2	inactive	13.3 µM (active) and 13.7 µM (active)	26.6 µM (active) and 27.2 µM (active) and 17.2 µM (active)	21.1 µM (active) and 54.2 µM (active) and 15.4 µM (active)	inactive	inactive	inactive	33.5 µM (active)	inactive	inactive	inactive	inactive	inactive	inactive	inactive	inactive	inactive	inactive	inactive	–
NCCO	inactive	inactive	inactive and 68.6 µM (active)	inactive	inactive	inactive	inactive	inactive	inactive	inactive	inactive	inactive	inactive	inactive	inactive	inactive and 61.1 µM (active)	–	–	–	–
C=C(C)C(=O)O	inactive	inactive	inactive	inactive	inactive	inactive	inactive	inactive	inactive	inactive	inactive	inactive	inactive	inactive	inactive	inactive	–	–	–	–
C=C(C)C1CC=C(C)C(OC(C)=O)C1 (configuration not stated)	inactive	inactive	inactive	inactive	inactive	inactive	inactive	inactive	inactive	inactive	inactive	inactive	inactive	inactive	inactive	inactive	–	–	–	–
Cc1cccc(O)c1C	inactive	inactive	inactive	inactive	inactive	inactive	inactive	inactive	inactive	inactive	inactive	inactive	inactive	inactive	inactive	inactive	–	–	–	–
Cc1c2oc3c(C)ccc(C(=O)N[C@@H]4C(=O)N[C@H](C(C)C)C(=O)N5CCC[C@H]5C(=O)N(C)CC(=O)N(C)[C@@H](C(C)C)C(=O)O[C@@H]4C)c3nc-2c(C(=O)N[C@@H]2C(=O)N[C@H](C(C)C)C(=O)N3CCC[C@H]3C(=O)N(C)CC(=O)N(C)[C@@H](C(C)C)C(=O)O[C@@H]2C)c(N)c1=O (I: T[dV]P[Sar][NMeV] / II: T[dV]P[Sar][NMeV]; ester I:1-I:C, II:1-II:C; linker I:N-II:N via Actinocin(9to1))	239 nM (active) and 9.5 nM (active)	6.7 nM (active) and 1.1 nM (active)	7.5 nM (active) and 0.7 nM (active)	2.4 nM (active)	inactive	–	6 nM (active) and 0.9 nM (active)	0.0042 µM (active)	inactive	53.5 nM [inconclusive] (active) and 13.4 nM [inconclusive] (active)	–	inactive	–	84.1 nM (active) and 10.6 nM (active)	15 µM (active) and 13.3 µM (active)	94.4 nM (active) and 1.7 nM (active)	inactive	15 nM (active) and 4.2 nM (active)	23.9 nM (active) and 1 nM (active)	inactive

Source: PubChem BioAssay (Tox21)
